Results reported in PubChem BioAssay (EPA / NIEHS).
Calls of active or inactive are those of the source. Rule for the calls: active = hit-call score of the fitted dose curve at least 0.9, where 1 is the maximum; inactive = score below 0.9.

How the values were obtained:
[1] = read-out: Monokine induced gamma interferon (MIG), CXCL9 (gene 4283); assay: BSK_3C_MIG: BioMAP Diversity Plus: 3C Assay for Monokine induced gamma interferon (MIG) Biomarker Activity (AID 2283021); details: primary human endothelial cells (HUVEC); actives raise or lower the signal
In short: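 HUVEC, 3C system; 24 h chemical exposure; MIG by ELISA; bidirectional fit vs DMSO baseline.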

[2] = BSK_3C_SRB: Viability Assessment in the BioMAP Diversity Plus: 3C Assay (AID 2283023); details: primary human endothelial cells (HUVEC);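 note: fitted both ways against DMSO so a hit may be signal rise or drop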
In short: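 Human umbilical vein endothelial cells in the 3C system, treated 24 h. Total protein measured by 0.1% sulforhodamine B staining after 10% TCA fixation, read at 560 nm; bidirectional fit versus DMSO.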

[3] = read-out: Matrix Metallopeptidase 1 (MMP1), MMP1 (gene 4312); assay: BSK_BE3C_MMP1: BioMAP Diversity Plus: BE3C Assay for Matrix Metallopeptidase 1 (MMP1) Biomarker Activity (AID 2283024); details: primary human bronchial epithelial cells; actives raise or lower the signal
In short: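 ELISA read-out of MMP1 in human lung bronchial epithelial primary cultures, 24 h post-dose; bidirectional curve fit vs DMSO baseline, gain or loss of signal scored.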

[4] = BSK_3C_Vis: BioMAP Diversity Plus: 3C Assay for Morphology Visualization (AID 2283025); details: primary human endothelial cells (HUVEC);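 note: fitted both ways so gain or loss versus DMSO counts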
In short: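 HUVEC, 3C system; light microscopy of morphology at 24 h post-dose. Bidirectional fit vs DMSO baseline. Secondary readout, background-control function.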

[5] = read-out: Pselectin, SELP (gene 6403); assay: BSK_4H_Pselectin: BioMAP Diversity Plus: 4H Assay for Pselectin Biomarker Activity (AID 2283026); details: primary human endothelial cells (HUVEC); actives raise or lower the signal
In short: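 HUVEC, 24 h chemical exposure; P-selectin read by ELISA. Bidirectional curve fit vs DMSO baseline; gain or loss of signal scored.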

[6] = BSK_4H_SRB: Viability Assessment in the BioMAP Diversity Plus: 4H Assay (AID 2283027); details: primary human endothelial cells (HUVEC);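 note: cells exposed to compound for 24 h before staining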
In short: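 Cytotoxicity read-out in primary human endothelial cells: after 24 h compound exposure, cells were TCA-fixed (10%), stained with 0.1% SRB and absorbance taken at 560 nm. Values fitted in both directions relative to DMSO.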

[7] = BSK_BE3C_SRB: Viability Assessment in the BioMAP Diversity Plus: BE3C Assay (AID 2283028); details: primary human bronchial epithelial cells
In short: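 Human bronchial epithelial primary cells in confluent culture, 24 h after chemical dosing; total protein by 0.1% SRB staining after 10% TCA fixation, read at 560 nm. Bidirectional fitting versus DMSO baseline.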

[8] = read-out: Thrombomodulin, THBD (gene 7056); assay: BSK_3C_Thrombomodulin: BioMAP Diversity Plus: 3C Assay for Thrombomodulin Biomarker Activity (AID 2283029); details: primary human endothelial cells (HUVEC); actives raise or lower the signal
In short: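 HUVEC, 3C conditions; compound 24 h; thrombomodulin by ELISA; bidirectional curve fit vs DMSO baseline; parallel SRB total-protein staining for cytotoxicity.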

[9] = read-out: Urokinase-type plasminogen activator receptor (uPAR), PLAUR (gene 5329); assay: BSK_4H_uPAR: BioMAP Diversity Plus: 4H Assay for Urokinase-type plasminogen activator receptor (uPAR) Biomarker Activity (AID 2283030); details: primary human endothelial cells (HUVEC); actives raise or lower the signal
In short: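 Human umbilical vein endothelial cells in the 4H system, 24 h after chemical dosing. Cell-surface uPAR measured by ELISA, fitted in both directions versus DMSO; cytotoxicity checked by SRB total protein in parallel cultures.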

[10] = read-out: Vascular endothelial growth factor receptor 2 (Homo sapiens) (UniProt P35968); assay: BSK_4H_VEGFRII: BioMAP Diversity Plus: 4H Assay for Vascular endothelial growth factor receptor 2 (VEGFR2) Biomarker Activity (AID 2283031); details: primary human endothelial cells (HUVEC); actives raise or lower the signal
In short: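 Primary human umbilical vein endothelial cells (4H system), 24 h exposure; cell-surface VEGFR2 measured by ELISA. Bidirectional fitting versus DMSO; cytotoxicity checked in parallel by SRB total-protein staining.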

[11] = read-out: Human Leukocyte Antigen - DR isotype (HLADR), HLA-DRA (gene 3122); assay: BSK_BE3C_HLADR: BioMAP Diversity Plus: BE3C Assay for Human Leukocyte Antigen - DR isotype (HLADR) Biomarker Activity (AID 2283032); details: primary human bronchial epithelial cells; actives raise or lower the signal
In short: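 Primary human bronchial epithelial cells (BE3C); 24 h chemical exposure; HLA-DR by ELISA; bidirectional curve fit vs DMSO baseline.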

[12] = read-out: Vascular cell adhesion molecule 1 (VCAM1), VCAM1 (gene 7412); assay: BSK_4H_VCAM1: BioMAP Diversity Plus: 4H Assay for Vascular cell adhesion molecule 1 (VCAM1) Biomarker Activity (AID 2283033); details: primary human endothelial cells (HUVEC); actives raise or lower the signal;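 note: cell-surface VCAM-1 protein measured by ELISA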
In short: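 HUVEC, 24 h post-dose; VCAM-1 by ELISA. Bidirectional curve fit vs DMSO baseline. Parallel SRB total-protein stain (0.1% SRB after 10% TCA fixation, 560 nm) for cytotoxicity.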

[13] = read-out: Interferon-gamma inducible Protein 10 (IP10), CXCL10 (gene 3627); assay: BSK_BE3C_IP10: BioMAP Diversity Plus: BE3C Assay for Interferon-gamma inducible Protein 10 (IP10) Biomarker Activity (AID 2283034); details: primary human bronchial epithelial cells; actives raise or lower the signal
In short: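 ELISA readout of IP-10 in BE3C system: primary human bronchial epithelial cells, 24 h post-dosing; bidirectional curve fit vs DMSO baseline.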

[14] = read-out: Monokine induced gamma interferon (MIG), CXCL9 (gene 4283); assay: BSK_BE3C_MIG: BioMAP Diversity Plus: BE3C Assay for Monokine induced gamma interferon (MIG) Biomarker Activity (AID 2283035); details: primary human bronchial epithelial cells; actives raise or lower the signal;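 note: MIG protein measured by ELISA in BE3C cultures after 24 h of dosing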
In short: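 ELISA quantified MIG after 24 h exposure of primary bronchial epithelial cultures, analysed in both directions relative to DMSO. Cytotoxicity tracked in parallel cultures by sulforhodamine B staining.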

[15] = read-out: Transforming growth factor beta 1 (TGFb1), TGFB1 (gene 7040); assay: BSK_BE3C_TGFb1: BioMAP Diversity Plus: BE3C Assay for Transforming growth factor beta 1 (TGFb1) Biomarker Activity (AID 2283036;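 note: TGF-b1 protein level measured by ELISA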); details: primary human bronchial epithelial cells; actives raise or lower the signal
In short: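 Read-out: ELISA for TGF-b1 in primary human bronchial epithelial cultures, 24 h post-dose. Bidirectional curve fitting vs DMSO control; gain or loss of signal both scored.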

[16] = read-out: Plasminogen activator inhibitor-1 (PAI1), SERPINE1 (gene 5054); assay: BSK_BE3C_PAI1: BioMAP Diversity Plus: BE3C Assay for Plasminogen activator inhibitor-1 (PAI1) Biomarker Activity (AID 2283037); details: primary human bronchial epithelial cells; actives raise or lower the signal
In short: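 ELISA read-out of PAI-1 from human bronchial epithelial primary cells, 24 h post-dosing; bidirectional curve fit vs DMSO baseline, gain or loss of signal scored.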

[17] = read-out: urokinase plasminogen activator (uPA), PLAU (gene 5328); assay: BSK_BE3C_uPA: BioMAP Diversity Plus: BE3C Assay for urokinase plasminogen activator (uPA) Biomarker Activity (AID 2283038); details: primary human bronchial epithelial cells; actives raise or lower the signal;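 note: uPA protein level quantified by ELISA in cell cultures; uPA read one day after compound addition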
In short: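 Primary human bronchial epithelial cells, uPA measured by ELISA 24 h after dosing. Bidirectional change relative to DMSO; cytotoxicity checked in parallel cultures by sulforhodamine B total-protein staining.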

[18] = read-out: Urokinase-type plasminogen activator receptor (uPAR), PLAUR (gene 5329); assay: BSK_BE3C_uPAR: BioMAP Diversity Plus: BE3C Assay for Urokinase-type plasminogen activator receptor (uPAR) Biomarker Activity (AID 2283039); details: primary human bronchial epithelial cells; actives raise or lower the signal;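 note: cells exposed to compound for one day before measurement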
In short: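 ELISA readout of uPAR on human lung primary bronchial epithelial cells, 24 h post-dosing. Bidirectional curve fit relative to DMSO vehicle baseline; gain or loss of signal both scored.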

[19] = read-out: Interleukin-6 (IL6), IL6 (gene 3569); assay: BSK_CASM3C_IL6: BioMAP Diversity Plus: CASM3C Assay for Interleukin-6 (IL6) Biomarker Activity for (AID 2283040); details: primary human coronary artery smooth muscle cells; actives raise or lower the signal

Measured: outcome

[As]#[In]
inactive: all assays above

C=CCc1ccc2c(c1)OCO2
not listed: [15]
inactive: all other assays above

O=P(OCCCl)(OCCCl)OCCCl
not listed: [15]
inactive: all other assays above

CCCCCCCCCCCCCN1CC(C)OC(C)C1 (stereo unspecified)
inactive: all assays above

Nc1ccc(Oc2ccc(N)cc2)cc1
not listed: [15]
inactive: all other assays above

CN(C)[C@@H]1C(=O)C(C(N)=O)=C(O)[C@@]2(O)C(=O)C3=C(O)c4c(O)cccc4[C@@](C)(O)[C@H]3C[C@@H]12
not listed: [15]
inactive: all other assays above

[O-][Cl+]O
not listed: [10]
inactive: all other assays above

CN(C)C(=O)Nc1ccc(Cl)cc1
not listed: [15]
inactive: all other assays above
